# Pf growth 48h: P. falciparum growth inhibition at 48 hours (one generation) | P. falciparum luciferase growth in erythrocytes, 48 h | Potency, µM (series often up to 28.7 µM), for inactives: top-dose activity change, negative = inhibition, usual class: inhibitors | hit rate 5.9% among 310,000 | AID 504832; further: potency means the concentration at half of the fitted maximal effect; on the % scale 0 is the no-effect control and ±100 the full control effect
#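 Firefly luciferase activity from engineered P. falciparum reports growth; inhibitors lower the luminescent signal. Cultures contained 2% hematocrit erythrocytes at 0.1% final parasitemia.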
# Shiga inhibitor: inhibitors of Shiga toxin in Vero cells | Vero cells, Shiga toxin protein synthesis inhibition reporter | inhibition, % at 38.7 µM | hit rate 9.2% among 290,000 | AID 2315; in the data active means inhibition mostly above about 28%, no sharp cut-off; inactive means mostly below about 43%; further: 0% is about no effect
# AMA1-RON2 inh: AMA1-RON2 (P. falciparum) interaction inhibition | AlphaScreen AMA1-biotinylated RON2 peptide binding | Potency, µM (top dose mostly 58.2 µM), without a hit: top-dose activity change, negative = inhibition, most hits filed as inhibitors | AID 720542 | hit rate 0.2% among 360,000;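 further: potency means the concentration at half of the fitted maximal effect; 0% = vehicle wells and -100% = peptide control; nearly all actives have a fitted effect of over 45% in size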
#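 AMA1 (3D7) with his tag at 25 nM final met compounds first, then biotinylated RON2 peptide at 25 nM; detection used donor plus acceptor beads, 10 µg/mL apiece, read by AlphaScreen after 30 min at room temperature.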
# CHX counter: counter-screen hit for Shiga toxin inhibitors, cycloheximide | hit rate 12% among 300,000 | max response, % | cell reporter, cycloheximide protein synthesis inhibition counterscreen; in the data active means max response mostly above about 13%, no sharp cut-off; inactive means mostly below about 14%; further: read at 38.3 µM for the half of the compounds with a filed dose; 0% is about no effect
# SARS PLP yeast: inhibitors of SARS-CoV papain-like protease in yeast | S. cerevisiae expressing SARS-CoV PLpro, growth rescue | Potency, µM (doses to about 32.9 µM), inactives show at the highest dose activity, positive = growth rescue, actives largely listed as activators | hit rate 0.19% among 330,000; calls by dose curve; further: potency means the concentration at half of the fitted maximal effect; 0% is about no effect; nearly all actives have a fitted effect of over 55% in size
# Pf growth 96h: inhibits malaria parasite growth, 96 h. P. falciparum luciferase reporter growth, 96 h. Potency, µM (titrated, usually from 28.7 µM), for inactives: at the top dose activity change, negative = inhibition, most hits filed as inhibitors. hit rate 6.9% among 320,000; further: potency means the concentration at half of the fitted maximal effect; on the % scale 0 is the no-effect control and ±100 the full control effect
#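 P. falciparum expressing integrated firefly luciferase grown in erythrocytes (2% hematocrit, 0.05% parasitemia final) with compounds for 96 hours at 37 C, 5% CO2. Growth inhibition read as loss of luminescence after adding luciferase detection reagent.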
# The depositor's hits bear a star; i = inactive; ? = inconclusive; . = no result shown; [ ] = another dose, or the depositor's remark. Rows were chosen to be rich in hits. Some 19% of all compounds tested hit in one or more screens of this group. Unless noted, the call rests on the fitted dose curve; in most records, active means well fitted curve in the direction sought with a large enough effect; inconclusive means small, poorly fitted or top-dose-only effect, or another doubt; inactive means no such curve, though single readings can be large; an effect the other way counts as inactive or inconclusive.
SMILES,Pf growth 48h,Shiga inhibitor,AMA1-RON2 inh,CHX counter,SARS PLP yeast,Pf growth 96h
CS(=O)(=O)N1CCCC(C(=O)Nc2ccc3c(c2)OCCO3)C1 (stereo not drawn),9%,49,-5%,12,3%,18%
COCCNC(=O)C(c1ccc(F)cc1)N(C(=O)CCC(=O)Nc1nccs1)c1ccc(C)cc1 (stereo not drawn),?,1,36%,0,-1%,32%
CN(CC(=O)Nc1cccc(F)c1)C(=O)c1ccc(COc2ccccc2)cc1,?,.,60%,.,-3%,6%
O=c1c2c(nc3cc(-c4ccc(Cl)cc4)[nH]n13)CCS2,76%,30,11%,51*,-10%,-77%
Cc1ccc(F)cc1-c1cc(C(=O)NCc2cc(C(F)(F)F)cc(C(F)(F)F)c2)[nH]n1,.,.,0%,.,.,.
O=C(CCCOc1ccccc1)Nc1cc(S(=O)(=O)N2CCOCC2)ccc1N1CCOCC1,?,.,8%,.,2%,?
O=C(Nc1ccccn1)c1cc(-c2cccnc2)nc2ccc(Br)cc12,3.7µM*,-11,17%,-5,-7%,3%
CC12C(=O)N(c3cccc4cccnc34)C(=O)C1C1C=CC2C1 (stereo not drawn),.,-17,-4%,-4,-6%,6.6µM*
O=c1[nH]c2ccccc2cc1-c1noc(-c2cccnc2)n1,-27%,38,-6%,2,2%,0%
COc1c(C(CC(C)C)OC(C)=O)ccc2c1C(=O)OCc1cc(C)cc(O)c1O2 (stereo not drawn),8.3µM*,33,-14%,-4,-11%,108%
Cc1ccccc1C(=O)Nc1scc(-c2ccc(Br)cc2)c1C(=O)O,.,.,15%,.,.,.
Cc1ccc(S(=O)(=O)NCCc2nnc(SCc3cccnc3)n2C)cc1,6%,13,1%,5,-8%,6%
CN(C)S(=O)(=O)c1ccc(Cl)c(NC(=O)CSc2nc3ccccc3c(=O)n2CCCN2CCOCC2)c1,?,7,-1%,-5,12%,10µM*
O=C(NC1CC1)C1=NOC(CNc2ncc(C(F)(F)F)cc2Cl)C1 (stereo not drawn),.,-12,9%,-2,-15%,12µM*
CCN(CC)CCN1C(=O)C(=O)/C(=C(/O)c2ccc(OC(C)C)cc2)C1c1ccncc1 (stereo not drawn),.,-11,0%,-1,9%,15µM*
CN1CCN(c2ccc(S(=O)(=O)N3CCOCC3)cc2NC(=O)COc2ccc(C#N)cc2)CC1,.,.,2%,.,.,.
COc1cc(C(=O)ON=C2C3CC4CC(C3)CC2C4)cc(OC)c1OC,1.2µM*,-6,-6%,-4,-11%,1.5µM*
Cc1ccc2nc(SCC(=O)c3ccc4c(c3)OCO4)[nH]c2c1,?,-12,37%,-3,3%,?
CCN(CC)c1ccc2cc(-c3nnc(-c4ccccc4)o3)c(=O)oc2c1,24%,70*,21%,35*,3%,-29%
CN(C)CCNC(=O)CCn1nc(-c2ccc(Cl)cc2)ccc1=O,-9%[0.00184 µM],-9,-8%,-5,-1%,?
O=C(COc1cccnc1[N+](=O)[O-])Nc1ccc(S(=O)(=O)N2CCOCC2)cc1,5%,-6,-11%,-2,1%,?
OCC1CCCN(C(=S)Nc2ccc(OC(F)F)cc2)C1 (stereo not drawn),62%,63*,-13%,26*,29%,66%
CC(=O)c1cccc(NC(=O)c2ccc(-c3ccccc3[N+](=O)[O-])o2)c1,170%,51*,9%,70*,3%,-53%
CCCn1nnc(NC(=O)c2ccc3c(c2)OCO3)n1,84%,89*,15%,54*,1%,158%
COc1cnc(-c2cccc(C(F)(F)F)c2)c(NC(=O)c2cc3ccccc3s2)n1,.,.,22%,.,.,.
SMILES,Pf growth 48h,Shiga inhibitor,AMA1-RON2 inh,CHX counter,SARS PLP yeast,Pf growth 96h
CCSc1nc(N)nc(-c2cccs2)c1C#N,54%,68*,21%,31*,-33%,58%
CC(=O)c1ccc(NC(=O)C(C)OC(=O)C2CCN(c3ccc(C(F)(F)F)cn3)CC2)cc1 (stereo not drawn),?,.,17%,.,-5%,-4%
Cc1ccc(C)c(NC(=O)N2CCc3ccccc3C2)c1,184%,78*,-3%,42*,-3%,?
CC1(C)OC2CC(=O)OCC23C1CC(=O)C1(C)C3CC[C@@]2(C)[C@H](c3ccoc3)OC(=O)C3OC312 (stereo partly drawn),.,23,.,6,.,.
CCCCNc1nc2ccccc2n1CC(=O)N1CCc2ccccc2C1,12µM*,-13,?,-10,3%,3.7µM*
CCOC(=O)c1c(NC(C)=O)sc(C(=O)NC2CCCC2)c1C,20%,-7,20%,-6,-1%,?
Cc1cccc(/C(N)=N/OC(=O)c2ccc3c(c2)OCO3)c1,-58%,43*,-7%[11.6 µM],42*,-115%,?
COc1ccc(Cl)cc1NC(=O)CN(C)C(=O)c1cc(=O)c2ccccc2o1,12µM*,.,-13%,.,-7%,?
O=C(COc1ccc(Cl)cc1[N+](=O)[O-])N1CCCCCC1,-2%,18,0%,11,0%,?
CCc1nc2ccc(C(=O)NCCN3CCNC3=O)cn2c1N(C)Cc1ccc(OC)cc1,.,.,3%,.,.,.
COc1ccccc1NC(=O)C1=C(C)Nc2nc(CCCO)nn2C1c1cccnc1 (stereo not drawn),20%,4,5%,-2,-3%,5.2µM*
COc1ccc(S(=O)(=O)NC2CC(=O)N(c3ccc4c(c3)OCCO4)C2)cc1 (stereo not drawn),?,.,0%,.,-7%,-8%
COC(=O)CCCCCCCCC(=O)Nc1nc2ccccc2s1,23%,14,-1%,-1,3%,28%
COCC(C)n1c(C)cc(C(=O)COC(=O)CN=C2NS(=O)(=O)c3ccccc32)c1C (stereo not drawn),-3%,10,4%,2,5%,?
N#CC(c1ccc(O)cc1)N1CCN(C(C#N)c2ccc(O)cc2)CC1 (stereo not drawn),.,.,-19%,.,.,.
c1ccc(-c2nc(NCCCn3ccnc3)c3oc4ccccc4c3n2)cc1,3.3µM*,-5,-2%,1,-15%,2.3µM*
O=C(NCC1CCCO1)C(c1cccs1)N(Cc1ccccc1)C(=O)c1ccc(-c2ccccc2)[nH]1 (stereo not drawn),?,-5,?,5,9%,i
Clc1ccc(CN2CCN(/N=C/c3ccco3)CC2)cc1,?,17,?,19*,-2%,29%
Cc1cc(Cl)cc(C)c1OCCOCCNCc1ccccc1,?,.,-6%,-4,1%,15µM*
COc1cc(NC(=O)c2cccs2)c(C(=O)OCC(=O)c2cc(C)n(-c3ccc(F)cc3)c2C)cc1OC,94%,98*,12%,123*,5%,2.6µM*
CCN1CCN(c2cc(C)c3cc(NC(=O)c4cc(OC)cc(OC)c4)ccc3n2)CC1,?,64*,9%,18*,1%,?
O=C(Nc1nc(-c2ccc(-c3ccccc3)cc2)cs1)C1=COCCO1,10%,10,-11%,7,22%,31%
CC1Cc2ccccc2N1C(=O)CSc1nnc(CNc2ccccc2)o1 (stereo not drawn),-16%,-2,-1%,17,-3%,-5%[5.75 µM]
